Screens: PubChem BioAssay, National Center for Advancing Translational Sciences (NCATS)
AMA1-RON2 inh – inhibitors of Plasmodium falciparum AMA1-RON2 interaction; AlphaScreen AMA1-biotinylated RON2 peptide binding; Potency, µM (highest dose often 58.2 µM), most hits filed as inhibitors; 360,000 compounds, 0.2% hits; further: nearly all actives have a fitted effect of over 45% in size
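AMA1 (3D7) with his tag at 25 nM final met compounds first, then biotinylated RON2 peptide at 25 nM; detection used donor plus acceptor beads, 10 µg/mL apiece, read by AlphaScreen after 30 min at room temperature.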
Pf growth 48h – inhibits P. falciparum growth in the first generation, 48 h. 310,000 compounds, 5.9% hits. Potency, µM (highest dose often 28.7 µM), most hits filed as inhibitors. P. falciparum luciferase growth in erythrocytes, 48 h
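Luciferase-expressing parasites in RBCs, 2% Hct / 0.1% parasitemia final; RPMI 1640 + 0.5% Albumax; 37 C, 5% CO2, one generation; luminescence read-out, lower signal = inhibition.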
SARS PLP yeast – inhibitors of SARS-CoV papain-like protease in yeast. 330,000 compounds, 0.19% hits. S. cerevisiae expressing SARS-CoV PLpro, growth rescue. Potency, µM (doses to about 32.9 µM), actives largely listed as activators; calls by dose curve; further: nearly all actives have a fitted effect of over 55% in size
Pf growth 96h – inhibits malaria parasite growth, 96 h. P. falciparum luciferase reporter growth, 96 h. Potency, µM (doses to about 28.7 µM), hits mostly inhibitors. 320,000 compounds, 6.9% hits
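Infected RBCs, 2% Hct / 0.05% parasitemia final; luciferase-reporter P. falciparum; cpd 96 h, 37 C, 5% CO2; luciferase detection reagent; luminescence.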
Large screens that a line does not name were inactive. Rows were chosen to be rich in hits. Some 9.4% of all compounds tested hit in one or more screens of this group. Unless noted, the call rests on the fitted dose curve; in most records, active means well fitted curve in the direction sought with a large enough effect; inconclusive means small, poorly fitted or top-dose-only effect, or another doubt; inactive means no such curve, though single readings can be large; an effect the other way counts as inactive or inconclusive.

CCc1ccccc1N(C(=O)c1snc(C(N)=O)c1N)C(C(=O)NCC1CCCO1)c1ccc(OC)c(OC)c1 (stereo not drawn)	Pf growth 48h 11.7µM
COc1cccc(CN2CCNC(=O)C2CC(=O)NCCN2CCCCC2=O)c1 (stereo not drawn)	Pf growth 96h 10.4µM
C/C=C\C=C/C(=O)Nc1cccc(C2=NOC3(C2)C[C@@H](C(N)=O)N(C(=O)COc2ccc(Cl)cc2)C3)c1 (stereo partly drawn)	Pf growth 48h inconclusive, Pf growth 96h inconclusive
Cc1csc(SCC(=O)N2CCN(S(=O)(=O)c3ccc(Cl)cc3)CC2)n1	Pf growth 96h inconclusive
Cc1ccc(S(=O)(=O)N2[C@@H](c3ccccc3F)C(C(=O)O)=CC[C@H]2c2ccc(Cl)c(Cl)c2)cc1	Pf growth 48h inconclusive, Pf growth 96h 12µM
Cc1ccc(NC(=O)NCC2CC2(Cl)Cl)cc1 (stereo not drawn)	none
O=C(N1CCOCCOc2ccccc2OCCOCC1)C(F)(F)F	Pf growth 48h inconclusive
COC(=O)c1ccc(C2C(C#N)=C(N)Oc3cc(N)ccc32)cc1 (stereo not drawn)	SARS PLP yeast inconclusive, Pf growth 96h 12µM
Cc1cccc(NC(=O)Cn2c(C)c(C#N)c3ccccc32)c1C	Pf growth 48h 2.1µM (no result: Pf growth 96h)
N#C/C(=C/c1ccc(Br)o1)C(N)=S	Pf growth 48h inconclusive, Pf growth 96h 11.7µM (no result: AMA1-RON2 inh)
CCOC(=O)c1ccc(NC(=O)COc2ccccc2CNC2CCCC2)cc1	Pf growth 48h 4.7µM
Cc1ncsc1C(=O)NCc1ccc(N2CCCC2=O)cc1	Pf growth 96h 4.7µM (no result: Pf growth 48h)
COc1ccc([N+](=O)[O-])cc1NC(=O)C(C)OC(=O)Cc1ccc(OC)c(OC)c1 (stereo not drawn)	none (no result: Pf growth 48h, Pf growth 96h)
Cc1ccc(Sc2nc([N+](=O)[O-])nn2C)cc1	Pf growth 96h inconclusive
CN(C)c1ccc(-c2noc(C3CCN(S(=O)(=O)c4ccc(C(=O)O)cc4)CC3)n2)cc1	none (no result: Pf growth 48h, SARS PLP yeast, Pf growth 96h)
CCCNC(=O)c1ccccc1N1CCN(CCCCN2C(=O)C3CCCCN3C2=O)CC1 (stereo not drawn)	Pf growth 96h 10µM
COc1ccc(-n2nc(C(=O)NCC(=O)N3CCCCCC3)c3ccccc3c2=O)cc1OC	Pf growth 96h 2.9µM
O=C(CCCn1c(SCC(=O)c2ccc(O)c(O)c2)nc2ccccc2c1=O)NCC1CCCO1 (stereo not drawn)	Pf growth 48h 9.3µM, Pf growth 96h inconclusive
Cn1c(-c2cccc([N+](=O)[O-])c2)[n+](C)c2ccccc21	Pf growth 48h inconclusive
Cc1ccc(S(=O)(=O)N2CCN(C(=O)c3c(-c4ccccc4)noc3C)CC2)cc1	none
Nc1ccc(N2CCOCC2)c(Cl)c1	Pf growth 96h inconclusive
CC(C)N(CCNC(=O)C1CCN(S(=O)(=O)N2CCOCC2)CC1)Cc1ccccc1	Pf growth 96h inconclusive
CCOC(=O)C1(CCOc2ccccc2)CCN(Cc2cccc(OC)c2)CC1	none (no result: Pf growth 48h, SARS PLP yeast, Pf growth 96h)
O=C(Cc1ccccc1)N1CCCC(c2nc(-c3ccc(S(=O)(=O)N4CCCC4)cc3)no2)C1 (stereo not drawn)	Pf growth 96h 8.3µM (no result: Pf growth 48h)
Cc1ccc(S(=O)(=O)N2CCCCC2)cc1NC(=O)CCCOc1ccccc1	Pf growth 48h inconclusive, Pf growth 96h inconclusive
CC(NC(=O)c1ccc(Cl)cc1)C(=O)NC1=NCCS1 (stereo not drawn)	none
Cc1noc(NS(=O)(=O)c2ccc(N/C=C\C(=O)c3ccccc3)cc2)c1C	Pf growth 96h inconclusive
Cc1ccccc1NC(=O)c1cnc2ccccn2c1=O	Pf growth 96h 6.57µM
CCC1(C)Cc2ccccc2-c2c1c(=O)n(-c1ccc(C)cc1)c1nnnn21 (stereo not drawn)	none (no result: Pf growth 96h)
COc1cc(CN2CCN(C(=O)c3cccc4ccccc34)CC2)cc(OC)c1O	Pf growth 96h 14.7µM
COc1ccc(NC(=O)C(C)Sc2nnc3c4c(nc(-c5ccc(OC)cc5)n23)CC(C)(C)OC4)cc1 (stereo not drawn)	Pf growth 48h 2.9µM, Pf growth 96h inconclusive
Cc1ccc(C)c(NC(=O)C(Sc2nc3ccccc3c(=O)n2CC(C)C)c2ccccc2)c1 (stereo not drawn)	Pf growth 48h 3.7µM, Pf growth 96h 2.62µM
O=c1cc(/C=C/c2cccs2)[nH]c2ccccc12	Pf growth 48h 9.28µM (no result: Pf growth 96h)
CN(C)C(CNC(=O)CCc1nc2cc(Cl)ccc2n(Cc2ccccc2)c1=O)c1ccccc1 (stereo not drawn)	Pf growth 48h 9.3µM, Pf growth 96h 10µM
CCn1c(C(=O)N2CCC(C(=O)N3CCC4(CC3)OCCO4)CC2)cc2sccc21	none
CC(C)CC(=O)NC(c1ccccc1Cl)c1c(O)ccc2ccccc12 (stereo not drawn)	Pf growth 48h inconclusive
Cc1ccc(C(=O)N(CCc2ccccc2)Cc2ccccc2)cc1S(=O)(=O)N1CCCCC1	Pf growth 48h 13.1µM, Pf growth 96h 8.28µM
COc1cc(OC)cc(-c2c(-c3cccs3)c3cc(-c4cc(OC)c(OC)c(OC)c4)ccc3n2C)c1	none (no result: Pf growth 48h, Pf growth 96h)
CC(Sc1nc2ccccc2c(=O)n1C)C(=O)Nc1ccc2c(c1)OCCO2 (stereo not drawn)	Pf growth 48h 0.15µM, Pf growth 96h 0.17µM
O=C(C1CCN(c2nc(-c3ccccc3)nc3c2CCC3)CC1)N1CCCC1	none (no result: Pf growth 48h, SARS PLP yeast, Pf growth 96h)
O=C(CCc1nnc(-c2ccccc2)o1)NCc1c(F)cccc1F	Pf growth 96h 13µM
COc1ccc(S(=O)(=O)N2CCCCC2)cc1NC(=O)CCCOc1ccccc1	Pf growth 48h inconclusive
O=C(Nc1ccccc1N1CCCC1)c1cccc(-c2cc3ccccc3oc2=O)c1	Pf growth 48h inconclusive, Pf growth 96h inconclusive
Cc1cccc(NC2=NC(C)(C)N=C(N)N2)c1	Pf growth 48h 0.0059µM
N#CCC(=O)Nc1ccc(C(=O)OCc2ccccc2Oc2ccccc2)cc1	Pf growth 48h 10µM, Pf growth 96h inconclusive
CCCc1[nH]nc2c1C(c1ccc(OCCN3CCOCC3)c(OCC)c1)C(C#N)=C(N)O2 (stereo not drawn)	AMA1-RON2 inh inconclusive
CCN(C(=O)COC(=O)Cc1c[nH]c2ccccc12)c1c(N)n(Cc2ccccc2)c(=O)[nH]c1=O	none
CC(=O)c1ccc(NC(=O)Cn2cnc(S(=O)(=O)N3CCCC3)c2)cc1	none
CC1Oc2ccccc2C=C1/C=N\NC(=O)c1cccnc1 (stereo not drawn)	none
COc1cccc(NC(=O)CSc2nc3c(sc4ccccc43)c(=O)n2CCN(C)C)c1	Pf growth 48h inconclusive, Pf growth 96h inconclusive
CCOC(=O)c1cnc2ccc(C)cc2c1Nc1ccc(N2CCOCC2)cc1	AMA1-RON2 inh 14µM, Pf growth 48h inconclusive, Pf growth 96h 10µM
CCCS(=O)(=O)N1CCC(C(=O)N2CCCC2)CC1	Pf growth 96h 12µM
O=C(NCc1ccco1)C1CCN(C(=O)c2ccc([N+](=O)[O-])cc2)CC1	none
N#Cc1ccc(NCC(=O)Nc2ccc(S(=O)(=O)N3CCCCC3)cc2)cc1	Pf growth 48h 9.28µM, Pf growth 96h inconclusive
CCCn1c(Sc2nc3c(c(=O)[nH]c(=O)n3C)n2CCC)nc2c1c(=O)[nH]c(=O)n2C	Pf growth 96h inconclusive
